Whole data set: some 25,000 sequences, median “ln(normalized median fluorescence intensity)” near 7.1, cut for the highest 2% near 10. The entries come from a sample that favours the highest values as a whole.
Test system: PfSIP2 AP2 domain 1 (GST-tagged)
Experiment: gcPBM binding intensity (ln(normalized median fluorescence intensity)); higher = stronger DNA binding
In short: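 After 1 h on an Agilent 4 × 180k array of primer-extended double-stranded 36-bp intergenic genomic probes and negative controls, bound GST-tagged P. falciparum DNA-binding domains were detected with Alexa488 anti-GST antibody and scanned at 488 nm. The domains had been expressed in E. coli, and binding took place in 1× PBS with 1% milk, 0.2 mg/ml BSA, 0.5% salmon testes DNA and 0.03% Triton X-100. Binding intensity is the highest Masliner-normalised natural-log median intensity across replicate spots of either probe orientation.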

Sequence	gcPBM binding intensity (ln)
AAAAAAAAAAAAAAAGCACACATATAAATATGAATA [CACACA_site8391]	7.5
TTGTTATTCCACCGTTGTACAGTTATATACATACAC [XGTACX_site8296]	7.31
AATATATGCTTTCGTTATATTAAATTCAATTTAATG [GTGCAC_negctrl_site76]	6.95
AAAAAATTATAAAAGTGTACATATATATATATATAT [XGTACX_site154]	9.3
TATGGAATAAATTTATCCATACATCTTATAACATAT [XGTACX_negctrl_site500]	6.78
AAATACATATTTAGAAGTACATTTATACATTTAATA [XGTACX_site8871]	7.04
GAAAGAAATAAAGGTGGTACATAAATAAAAACTAAG [XGTACX_site4826]	7.38
AAAAAAAAATACATATGTACTTATGTATAATGTTGT [XGTACX_site8104]	7.14
ATTTTTTTTTCTTTCGCACACGTGAAAGAATTTCTA [CACACA_site2052]	7.13
TAATATATTAAAAATAGTACATAAGAAAAATAAGTA [XGTACX_site7957]	7.11
TATTTTTAGAAAATAAAGAAGGAGAATTGAAAATAT [CACACA_negctrl_site361]	7.06
TGAATAATCAATAGTACACACATATAAATATATATA [CACACA_site2813]	7.28
AAAAAATTAACGAGTGCACACATATTTAGATAAAAT [CACACA_site8958]	10.6
ATCTATTTCTATTGTTGTACTTATTTTTCATTGTTT [XGTACX_site6942]	7.27
GAAAATTTAAAAAGAGTGCATTATATGTTTGAATAT [GTGCAC_site9564]	9.18
GCACAAATATATATATATATATATATATATATATAT [GTGCAC_negctrl_site661]	9.36
AATTTAATATAATGCACACATAAAAAAAAATTCAAA [CACACA_site2062]	7.16
AATCATATTAGTATGGTGCAACATATATAAATATAT	10.8
GTTATAATTGAACTAGTGCATAAATATATTTTAATT [GTGCAC_site9851]	9.01
TTGTTAAATATTTATAAAATGAATTTAAAATGTACT [CACACA_negctrl_site665]	7.05
TAGTTGCACATGTATACACACAAAAAATATTTTATG [CACACA_site475]	7.68
TATATAACATATGGGACACACATGCAACTGTTATAT [CACACA_site3792]	7.19
AGTACATTTTTGTGTGTGCACTAATATTATATACTT [GTGCAC_site9568]	10.3
CTATAATAACATAACACACACATGTATTTATAGGTG [CACACA_site6298]	7.05

Sequence	gcPBM binding intensity (ln)
TATATATATATGTGCACACATAATAAAAAAAAAAAT [CACACA_site3831]	9.49
TATATATGGGTAACCTTTTTTTTTTTTTTTCGAACA [CACACA_negctrl_site1303]	6.8
TAACAATTAATAAAAGGTACACTTGAATATGCACCA [XGTACX_site2717]	10.5
CTTTTATGAAACAGTGCACACATAAAAATATATACA [CACACA_site8981]	11.3
CATAAATAAGCTTTAGTGCATTATATTTAAATTTTT	7.29
AAAAAAAAAAAAAGTGCACACATAAAAATATGATCT [CACACA_site8090]	11.2
TTATTATTATAAAATTGTACTTGGTATATTAACATA [XGTACX_site5829]	6.98
TGTCAATCATATAAATGTACATTTTAAATGAGGTGT [XGTACX_site7391]	7.36
TTTATTTTTATTTTTGTGCACGGGATTAAATAAAAG [GTGCAC_site9842]	10.5
TATTTAAAATAATAACAAAATTAACATAAATATATA [GTGCAC_negctrl_site472]	6.82
TAGAATGTATGTAGTGCACACCTCTATAATATATTA [CACACA_site1873]	10.7
ACATTATGTCATAAATGTACACATACATATACATAC [XGTACX_site8998]	7.11
AATGTGTACGCACGCACACACAAAAAAATATATATA [CACACA_site2913]	7.24
TTTATAAAGGGAAAGGTGCAAAAGGTGAAAGTTTTA	10.8
ATATAATAACATAACACACACATGTATTTATAGGTG [CACACA_site359]	6.97
ATACTAACATTTTTTTGTACATATAACTATAAAATA [XGTACX_site1033]	7.32
GTAGGCATTAAAAAATGTACAAAATATTATGAATTG [XGTACX_site1615]	6.85
ACATGAATATATACACGTACATATATACATATATAT [XGTACX_site5872]	7.42
TAATATAATATATAGGTGCAATATTAACAAAAATTT	9.61
CACACAGGTAAAAAGGTGCAGTTGAAATATTCCTCA [GTGCAC_site9730]	11.1
TTTTTTTTTATAAGGTGTACGTAAAATGTGTAGGTC [XGTACX_site3585]	8.36
AAGGAAAACAATAGGTGTACCAAACGTCCTAGGAAC [XGTACX_site5732]	6.7
GTTCTAATATATTGCACACGTAAAAATATAGGTAAT [CACACA_site886]	7.42

Reference: the supplement of paper PMC11417369
